This is one part of the list. No count for the full screen is at hand.

This assay has as its target furin, P09958. Nature of the assay: furin cleavage Z-score vs untreated control; higher = more cleavage, active = 3.5 or more, inactive = 1 or less, 8 variable residues between constant flanks. The method, boiled down: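 The cleavage Z-score is the log read count relative to furin-free reactions, lowess-adjusted and scaled by median absolute deviation. Counts came from sequencing DNA released from bead-bound 8-mer peptide–cDNA fusions after digestion with purified furin for 7.5, 15 or 30 min.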
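Also: purified furin at 1:10 enzyme:substrate in 50 mM HEPES pH 7.5.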

furin, P09958, sequence (P09958 whole entry, the tested form may be a part): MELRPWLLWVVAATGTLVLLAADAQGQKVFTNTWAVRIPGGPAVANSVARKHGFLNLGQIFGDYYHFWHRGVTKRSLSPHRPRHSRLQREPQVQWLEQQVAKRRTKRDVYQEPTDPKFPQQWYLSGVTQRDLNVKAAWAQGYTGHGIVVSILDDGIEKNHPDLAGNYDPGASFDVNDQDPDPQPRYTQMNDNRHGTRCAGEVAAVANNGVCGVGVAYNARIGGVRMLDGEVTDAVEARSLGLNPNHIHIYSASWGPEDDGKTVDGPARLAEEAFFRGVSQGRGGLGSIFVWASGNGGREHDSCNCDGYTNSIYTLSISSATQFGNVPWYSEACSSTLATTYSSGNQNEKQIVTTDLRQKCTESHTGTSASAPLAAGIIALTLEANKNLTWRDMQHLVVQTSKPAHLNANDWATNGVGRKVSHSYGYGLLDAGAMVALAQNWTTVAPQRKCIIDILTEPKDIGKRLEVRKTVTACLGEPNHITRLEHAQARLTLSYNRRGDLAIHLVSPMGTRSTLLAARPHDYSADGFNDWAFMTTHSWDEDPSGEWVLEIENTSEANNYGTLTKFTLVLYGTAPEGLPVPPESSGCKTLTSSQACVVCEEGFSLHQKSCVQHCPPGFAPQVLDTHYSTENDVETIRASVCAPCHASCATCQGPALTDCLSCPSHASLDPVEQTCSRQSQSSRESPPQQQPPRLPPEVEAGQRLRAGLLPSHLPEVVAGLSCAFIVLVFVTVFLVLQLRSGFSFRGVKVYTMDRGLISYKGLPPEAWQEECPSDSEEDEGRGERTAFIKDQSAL

For CASTPCSLHLAGNASASA [HC2525], the “furin cleavage Z-score” value reads like this: (7.5 min) 0.933 (inactive); (15 min) 1.1; (30 min) 1.05.
The corresponding values for CAEMPCHRPSAGNASASA [HC2326] are 0.275 (inactive), 1.07 and -0.483 (inactive).
In the case of CAVLSRRKRHAGNASASA [FS-1430], the “furin cleavage Z-score” value runs as follows: (7.5 min) 13.5 (active); (15 min) 13.1 (active); (30 min) 9.48 (active).
In the case of CASAHREPRLAGNASASA [FS-143], the “furin cleavage Z-score” value (7.5 min) is -0.537 (inactive), the “furin cleavage Z-score” value (15 min) is -2.16 (inactive) and the “furin cleavage Z-score” value (30 min) is -0.735 (inactive).
Taken in the same sequence, the figures for CAVLSGKPAIAGNASASA [HC1004] were -1.21 (inactive), -0.08 (inactive) and -0.703 (inactive).
Turning to CASKKRKKKHAGNASASA [FS-720], the “furin cleavage Z-score” value runs as follows: (7.5 min) -0.105 (inactive); (15 min) 0.768 (inactive); (30 min) 1.79.
On to CAPRYRRKRHAGNASASA [FS-1552], for which the “furin cleavage Z-score” value was 10.8 (active) (7.5 min), 11.7 (active) (15 min) and 10.8 (active) (30 min).
In the case of CAVLSRDGRKAGNASASA [FS-105], the “furin cleavage Z-score” value is -1.15 (inactive) (7.5 min), 0.968 (inactive) (15 min) and 0.203 (inactive) (30 min).
As to CASATRRKRHAGNASASA [FS-145], the “furin cleavage Z-score” value runs as follows: (7.5 min) 10.8 (active); (15 min) 9.07 (active); (30 min) 8.87 (active).
Taken in the same sequence, the figures for CARNMWSGTFAGNASASA [HC1187] were 1.59, -0.0231 (inactive) and 2.71.
On to CAIDILAGYGAGNASASA [HC1085], for which the “furin cleavage Z-score” value (7.5 min) is 0.177 (inactive), the “furin cleavage Z-score” value (15 min) was -2.37 (inactive) and the “furin cleavage Z-score” value (30 min) is -1.48 (inactive).
Take CATFTIETITAGNASASA [HC895]: the “furin cleavage Z-score” value by setting is: (7.5 min) -1.54 (inactive); (15 min) -0.657 (inactive); (30 min) -0.39 (inactive).
CARKDRGASKAGNASASA [FS-1826]: the “furin cleavage Z-score” value was -0.0944 (inactive) (7.5 min), -0.514 (inactive) (15 min) and 0.14 (inactive) (30 min).
Take CACDLDPQARAGNASASA [HC1492]: the “furin cleavage Z-score” value was -0.128 (inactive) (7.5 min), -0.812 (inactive) (15 min) and -1.68 (inactive) (30 min).
CAREKRRQRNAGNASASA [FS-2135]: the “furin cleavage Z-score” value was 2.7 (7.5 min), 5.06 (active) (15 min) and 5.01 (active) (30 min).
The corresponding values for CAREKRRGVTAGNASASA [FS-1819] are 0.463 (inactive), -0.946 (inactive) and 0.55 (inactive).
For the sequence CAREKRWSVSAGNASASA [FS-2256], the “furin cleavage Z-score” value by setting is: (7.5 min) 0.749 (inactive); (15 min) 1.64; (30 min) 3.68 (active).
Turning to CAREKRPSRSAGNASASA [FS-488], the “furin cleavage Z-score” value is, setting by setting: (7.5 min) 3.53 (active); (15 min) 6.66 (active); (30 min) 4.77 (active).
Take CADLSRPSRSAGNASASA [FS-757]: the “furin cleavage Z-score” value is 0.456 (inactive) (7.5 min), 1.72 (15 min) and 2.66 (30 min).
As to CAMMLLISQAAGNASASA [HC529], the “furin cleavage Z-score” value is -0.436 (inactive) (7.5 min), -0.997 (inactive) (15 min) and 1.3 (30 min).
For CADKMEECSQAGNASASA [HC1814], the “furin cleavage Z-score” value was -0.565 (inactive) (7.5 min), 0.769 (inactive) (15 min) and -0.546 (inactive) (30 min).
As to CAEINRVAACAGNASASA [HC1611], the “furin cleavage Z-score” value runs as follows: (7.5 min) 0.443 (inactive); (15 min) -0.785 (inactive); (30 min) -0.701 (inactive).
For CARYNRPPREAGNASASA [FS-378], the “furin cleavage Z-score” value (7.5 min) was 9.4 (active), the “furin cleavage Z-score” value (15 min) was 8.69 (active) and the “furin cleavage Z-score” value (30 min) is 7.85 (active).
With CAEHNRTPREAGNASASA [FS-20], the “furin cleavage Z-score” value is 6.46 (active) (7.5 min), 6.63 (active) (15 min) and 5.97 (active) (30 min).
Turning to CARDGRYTPCAGNASASA [FS-2903], the “furin cleavage Z-score” value by setting is: (7.5 min) 0.99 (inactive); (15 min) -0.489 (inactive); (30 min) -0.0469 (inactive).
The corresponding values for CAGYELQGREAGNASASA [FS-534] are -1.04 (inactive), -1.1 (inactive) and -1.02 (inactive).
As for CAYHGRIPREAGNASASA [FS-1619], the “furin cleavage Z-score” value (7.5 min) was 4.85 (active), the “furin cleavage Z-score” value (15 min) is 5.6 (active) and the “furin cleavage Z-score” value (30 min) is 4.92 (active).
The corresponding values for CARYSAPPGDAGNASASA [HC1543] are -1 (inactive), 0.134 (inactive) and -1.47 (inactive).

The record behind these values is the supplement of paper PMC3545927.
